Rab9 prom act: activates the Rab9 promoter; Huh7 Rab9 promoter-luciferase reporter, luminescence, 24 h; Potency, µM (doses to about 9.22 µM), usual class: activators; 320,000 compounds, 2.8% hits; further: nearly all actives have a fitted effect of over 60% in size
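Measured in stably transfected Huh7 cells bearing a Rab9 promoter–luciferase construct: 24 h compound treatment at 37 °C, followed by luminescence detection.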
ELG1 DNA repair: ELG1-dependent DNA repair inhibition. HEK293T ELG1-luciferase reporter, luminescence, 16 h; DNA damage induced by 5-fluorouridine. Potency, µM (series often up to 46.1 µM), actives largely listed as inhibitors. 330,000 compounds, 2.3% hits; further: nearly all actives have a fitted effect of over 55% in size
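DMSO vehicle served as the neutral condition. Each well held 2,000 cells given 5-fluorouridine plus compound; after 16 hr at 37 °C/5% CO2, ONE-Glo was added and luciferase measured 30 min later.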
SMN2 splice up: enhancers of SMN2 splice variant expression; HEK293 SMN2-luciferase splicing reporter, luminescence, 30-36 h; Potency, µM (series often up to 46.1 µM), most hits filed as activators; 210,000 compounds, 2.8% hits; AID 1458; further: nearly all actives have a fitted effect of over 55% in size
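HEK293 cells carry an SMN2 […]–luciferase reporter in which exon 7 inclusion puts luciferase in frame. Cells were plated 10-12 h before compound addition, then incubated 30-36 h at 37C. ONE-Glo luminescence was read; sodium butyrate at 4.5 mM final served as control.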
NPC1 prom act: activates the NPC1 promoter; Huh7 NPC1 promoter luciferase reporter, 24 h; Potency, µM (top dose mostly 9.22 µM), actives largely listed as activators; 320,000 compounds, 2.4% hits; AID 485313; further: nearly all actives have a fitted effect of over 60% in size
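Readout is luciferase luminescence, reflecting NPC1 promoter activation in stably transfected Huh7 cells after 24 h compound exposure at 37 °C in reduced-serum medium with 10% FBS.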
FLuc modulator: inhibits or activates purified firefly luciferase, miR-21 counter-screen; P08659; purified FLuc, Km substrates, luminescence inhibition; Potency, µM (top dose mostly 57.5 µM), actives largely listed as inhibitors; 360,000 compounds, 6.9% hits; AID 588342; further: nearly all actives have a fitted effect of over 55% in size
Target sequence (P08659 whole entry, looked up): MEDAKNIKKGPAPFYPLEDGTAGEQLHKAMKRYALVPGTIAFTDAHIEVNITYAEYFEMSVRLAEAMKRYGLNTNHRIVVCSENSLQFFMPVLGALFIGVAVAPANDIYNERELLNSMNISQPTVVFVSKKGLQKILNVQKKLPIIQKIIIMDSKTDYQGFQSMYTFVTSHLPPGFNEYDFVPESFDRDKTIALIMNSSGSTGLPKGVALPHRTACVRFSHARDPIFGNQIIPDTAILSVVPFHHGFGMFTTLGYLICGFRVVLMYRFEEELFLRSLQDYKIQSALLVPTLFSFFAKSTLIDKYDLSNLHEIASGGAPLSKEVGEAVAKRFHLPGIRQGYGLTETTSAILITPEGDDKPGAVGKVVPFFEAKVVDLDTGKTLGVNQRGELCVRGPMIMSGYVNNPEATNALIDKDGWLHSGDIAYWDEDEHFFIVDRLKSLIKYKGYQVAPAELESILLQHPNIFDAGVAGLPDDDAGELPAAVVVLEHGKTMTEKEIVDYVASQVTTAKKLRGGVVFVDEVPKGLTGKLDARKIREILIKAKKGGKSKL
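Purified P. pyralis luciferase, 10 nM final, with Km-level 10 uM D-luciferin and 10 uM ATP in 50 mM Tris acetate pH 7.5, 10 mM Mg acetate, 0.01% Tween-20, 0.05% BSA; 6-point qHTS titration about 60 µM downward; luminescence read.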
ELG1 genotoxic: genotoxicity induction in ELG1-luciferase HEK293T cells | Potency, µM (highest dose often 46 µM), actives largely listed as activators | HEK293T ELG1-luciferase reporter, luminescence, 16 h | 330,000 compounds, 1.3% hits | AID 504466; further: nearly all actives have a fitted effect of over 60% in size
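Genotoxic stress is detected as increased luminescence from luciferase-tagged ELG1 in HEK293T cells, measured with ONE-Glo after a 16 hr treatment at 37 °C.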
A number is an active result. Shown are actives, neighbours in structure and some others; about 9.2% of the full set was active somewhere. The call rests on the fitted dose curve; in most records, active means well fitted curve in the direction sought with a large enough effect; inconclusive means small, poorly fitted or top-dose-only effect, or another doubt; inactive means no such curve, though single readings can be large; an effect the other way counts as inactive or inconclusive.

CSc1nnc2c(n1)OC=Nc1ccc(Br)cc1-2 was read as Rab9 prom act inactive, ELG1 DNA repair inactive, NPC1 prom act inactive, FLuc modulator inactive and ELG1 genotoxic inactive.
For CCCn1c(-c2ccc(F)cc2)nc2c(NC3CCN(Cc4ccccc4)CC3)nc(C)nc21 the results were SMN2 splice up inactive.
`O=S(=O)(Nc1nc2ccccc2nc1N1CCc2ccccc2C1)c1ccc(Br)cc1` gave Rab9 prom act inactive, ELG1 DNA repair inconclusive, SMN2 splice up inconclusive, NPC1 prom act inactive, FLuc modulator 15µM and ELG1 genotoxic inconclusive.
For COc1ccc(/C=C/C(=O)Nc2cccc(N3CCOCC3)c2)cc1OC the results were Rab9 prom act inactive, ELG1 DNA repair inconclusive, SMN2 splice up inactive, NPC1 prom act inactive, FLuc modulator 26.9µM and ELG1 genotoxic inactive.
Screening COc1ccccc1NC(=O)CCC(=O)OCC(=O)c1ccc(C)c([N+](=O)[O-])c1 returned Rab9 prom act inactive, ELG1 DNA repair inactive, NPC1 prom act inactive, FLuc modulator inactive and ELG1 genotoxic inactive.
COc1cccc(C(=O)OCC(=O)c2c[nH]c3ccccc23)c1OC was read as Rab9 prom act inconclusive, ELG1 DNA repair inconclusive, NPC1 prom act inactive, FLuc modulator 9.5µM and ELG1 genotoxic inactive.
`C/C=C/c1ccc(OCC(=O)Nc2cc(OC)c(OC)c(OC)c2)c(OC)c1` gave Rab9 prom act inactive, ELG1 DNA repair 15µM, SMN2 splice up inactive, NPC1 prom act inactive, FLuc modulator inactive and ELG1 genotoxic inactive.
For O=C(c1cc(-c2ccccc2Cl)on1)N1CCCC1 the results were Rab9 prom act inconclusive, ELG1 DNA repair inconclusive, NPC1 prom act inconclusive, FLuc modulator 1.2µM and ELG1 genotoxic inconclusive.
For Cc1cc(OCc2cc(C(=O)NC(C)c3c(C)nn(C)c3C)no2)cc(C)c1Cl (stereo not drawn) the results were Rab9 prom act 2.2µM, ELG1 DNA repair inconclusive, NPC1 prom act 2.5µM, FLuc modulator 6.7µM and ELG1 genotoxic inconclusive.
For Cc1cccc(N2CCN(C(=O)c3cccc(N4C(=O)C5C6C=CC(C6)C5C4=O)c3)CC2C)c1 (stereo not drawn) the results were Rab9 prom act inactive, ELG1 DNA repair 13µM, NPC1 prom act inactive, FLuc modulator inactive and ELG1 genotoxic inactive.
CCOc1ccc2nc(NC(=O)c3cnc(C)cn3)sc2c1 was read as Rab9 prom act inactive, ELG1 DNA repair inactive, SMN2 splice up inactive, NPC1 prom act inactive, FLuc modulator 6.01µM and ELG1 genotoxic inactive.
Screening CC(/C=C/c1ccccc1)=N\NC(=O)c1ccc2c(c1)OCCO2 returned Rab9 prom act inactive, ELG1 DNA repair inactive, SMN2 splice up inactive, NPC1 prom act inactive, FLuc modulator inconclusive and ELG1 genotoxic inactive.
Cc1cc(N)n(-c2nc3ccccc3s2)n1 was read as Rab9 prom act inactive, ELG1 DNA repair inactive, NPC1 prom act inactive, FLuc modulator inactive and ELG1 genotoxic inactive.
Screening Cc1cc(=O)n2c(nc3ccccc32)[nH]1 returned Rab9 prom act inactive, ELG1 DNA repair inactive, SMN2 splice up inactive, NPC1 prom act inactive, FLuc modulator inactive and ELG1 genotoxic inactive.
CCCOc1ccc(C2c3c(-c4ccccc4O)n[nH]c3C(=O)N2Cc2ccncc2)cc1OCC (stereo not drawn) was read as SMN2 splice up inactive and FLuc modulator inactive.
`CCN1C(=O)S/C(=C\c2ccc(N3CCOCC3)cc2C)C1=O` gave Rab9 prom act 2µM, ELG1 DNA repair inconclusive, NPC1 prom act 2µM, FLuc modulator 2.7µM and ELG1 genotoxic inconclusive.
O=S(=O)(c1ccc2ccccc2c1)N1CCC(c2nc(-c3ccncc3)no2)CC1 was read as Rab9 prom act inactive, ELG1 DNA repair 13µM, SMN2 splice up inactive, NPC1 prom act inactive, FLuc modulator inactive and ELG1 genotoxic inactive.

High-throughput results (PubChem)
